Assay results: PubChem BioAssay AID1159580 (chemical genetic matrix, 2015)
Out of some 5,500 compounds screened, about 2,000 (36%) were called active. About 18% were inconclusive and are not listed. Cut-off read from the data, not from the text of the source: active = normalized growth mostly below about 0.91 (no sharp cut-off); inconclusive = no clear call, values can overlap the other calls; inactive = mostly above about 0.92. Some of the results follow.

Experiment: chemical genetic growth profiling, strain panel (AID 1159580);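 note: tested at 20 µM; growth read once vehicle control cultures reached saturation at 30 °C; 1 = growth at the plate median or of vehicle wells; lower values mean less growth of the strain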
Details: growth OD

Measured: normalized growth

COc1cc(OC)c2c3c1C(=O)c1c(OC)cc(C)c4c(OC)cc(c-3c14)C(C)(C)C2=O
inactive: S. cerevisiae deletion strains, locus YAL013W, strain DEP1, stronger effect = lower value 1.02 | S. cerevisiae deletion strains, locus YBR021W, strain FUR4, stronger effect = lower value 0.993 | S. cerevisiae deletion strains, locus YBR229C, strain ROT2, stronger effect = lower value 1.02 | S. cerevisiae deletion strains, locus YCL029C, strain bik1, stronger effect = lower value 0.993 | S. cerevisiae deletion strains, locus YDL035C, strain GPR1, stronger effect = lower value 0.99 | S. cerevisiae deletion strains, locus YDL074C, strain BRE1, stronger effect = lower value 0.991 | S. cerevisiae deletion strains, locus YDL101C, strain DUN1, stronger effect = lower value 1.01 | S. cerevisiae deletion strains, locus YDL134C, strain PPH21, stronger effect = lower value 1 | S. cerevisiae deletion strains, locus YDL185W, strain tfp1, stronger effect = lower value 0.991 | S. cerevisiae deletion strains, locus YDL192W, strain arf1, stronger effect = lower value 0.988 | S. cerevisiae deletion strains, locus YDR101C, strain arx1, stronger effect = lower value 0.971 | S. cerevisiae deletion strains, locus YDR150W, strain NUM1, stronger effect = lower value 1.01 | S. cerevisiae deletion strains, locus YDR162C, strain NBP2, stronger effect = lower value 1.03 | S. cerevisiae deletion strains, locus YDR318W, strain mcm21, stronger effect = lower value 0.98 | S. cerevisiae deletion strains, locus YDR388W, stronger effect = lower value 0.989 | S. cerevisiae deletion strains, locus YDR502C, strain sam2, stronger effect = lower value 0.981 | S. cerevisiae deletion strains, locus YEL061C, strain CIN8, stronger effect = lower value 1.01 | S. cerevisiae deletion strains, locus YER110C, stronger effect = lower value 0.988 | S. cerevisiae deletion strains, locus YER155C, strain BEM2, stronger effect = lower value 1.01 | S. cerevisiae deletion strains, locus YER167W, strain BCK2, stronger effect = lower value 0.987 | S. cerevisiae deletion strains, locus YGL078C, strain dbp3, stronger effect = lower value 1 | S. cerevisiae deletion strains, locus YGL086W, strain mad1, stronger effect = lower value 0.968 | S. cerevisiae deletion strains, locus YGL248W, strain PDE1, stronger effect = lower value 1.01 | S. cerevisiae deletion strains, locus YGR078C, strain PAC10, stronger effect = lower value 1.01 | S. cerevisiae deletion strains, locus YGR135W, strain pre9, stronger effect = lower value 0.983 | S. cerevisiae deletion strains, locus YGR229C, strain SMI1, stronger effect = lower value 0.997 | S. cerevisiae deletion strains, locus YGR252W, strain gcn5, stronger effect = lower value 0.896 | S. cerevisiae deletion strains, locus YHR030C, strain SLT2, stronger effect = lower value 1.01 | S. cerevisiae deletion strains, locus YHR079C, strain IRE1 (second series), stronger effect = lower value 0.977 | S. cerevisiae deletion strains, locus YHR094C, strain hxt1, stronger effect = lower value 0.985 | S. cerevisiae deletion strains, locus YHR129C, strain ARP1, stronger effect = lower value 1.01 | S. cerevisiae deletion strains, locus YHR200W, strain rpn10, stronger effect = lower value 0.989 | S. cerevisiae deletion strains, locus YIL066C, strain RNR3, stronger effect = lower value 0.999 | S. cerevisiae deletion strains, locus YIL073C, strain SPO22, stronger effect = lower value 0.924 | S. cerevisiae deletion strains, locus YIL125W, strain kgd1, stronger effect = lower value 0.994 | S. cerevisiae deletion strains, locus YIR030C, strain dcg1, stronger effect = lower value 0.979 | S. cerevisiae deletion strains, locus YJL095W, strain BCK1, stronger effect = lower value 1.01 | S. cerevisiae deletion strains, locus YJL134W, strain LCB3, stronger effect = lower value 1 | S. cerevisiae deletion strains, locus YJL168C, strain set2, stronger effect = lower value 0.987 | S. cerevisiae deletion strains, locus YJL187C, strain SWE1 (second series), stronger effect = lower value 1.01 | S. cerevisiae deletion strains, locus YJR043C, strain POL32, stronger effect = lower value 0.993 | S. cerevisiae deletion strains, locus YJR075W, strain HOC1, stronger effect = lower value 0.988 | S. cerevisiae deletion strains, locus YKL009W, strain mrt4, stronger effect = lower value 0.979 | S. cerevisiae deletion strains, locus YKL068W, stronger effect = lower value 0.992 | S. cerevisiae deletion strains, locus YKL085W, strain MDH1 (second series), stronger effect = lower value 0.99 | S. cerevisiae deletion strains, locus YKL085W, strain MDH1, stronger effect = lower value 0.99 | S. cerevisiae deletion strains, locus YKL190W, strain CNB1, stronger effect = lower value 1 | S. cerevisiae deletion strains, locus YKR001C, strain vps1, stronger effect = lower value 0.973 | S. cerevisiae deletion strains, locus YLR039C, strain RIC1, stronger effect = lower value 1.01 | S. cerevisiae deletion strains, locus YLR058C, strain SHM2, stronger effect = lower value 1.01 | S. cerevisiae deletion strains, locus YLR102C, strain apc9, stronger effect = lower value 0.981 | S. cerevisiae deletion strains, locus YLR262C, strain YPT6, stronger effect = lower value 0.995 | S. cerevisiae deletion strains, locus YLR268W, strain sec22, stronger effect = lower value 0.973 | S. cerevisiae deletion strains, locus YLR330W, strain CHS5, stronger effect = lower value 1.02 | S. cerevisiae deletion strains, locus YLR342W, strain FKS1 (second series), stronger effect = lower value 0.967 | S. cerevisiae deletion strains, locus YLR371W, strain rom2, stronger effect = lower value 0.99 | S. cerevisiae deletion strains, locus YLR418C, strain cdc73, stronger effect = lower value 0.947 | S. cerevisiae deletion strains, locus YML016C, strain PPZ1, stronger effect = lower value 1.01 | S. cerevisiae deletion strains, locus YML032C, strain rad52, stronger effect = lower value 0.973 | S. cerevisiae deletion strains, locus YML124C, strain tub3, stronger effect = lower value 0.985 | S. cerevisiae deletion strains, locus YMR078C, strain ctf18, stronger effect = lower value 0.99 | S. cerevisiae deletion strains, locus YMR223W, strain ubp8, stronger effect = lower value 0.969 | S. cerevisiae deletion strains, locus YMR263W, strain SAP30, stronger effect = lower value 1.02 | S. cerevisiae deletion strains, locus YMR307W, strain GAS1, stronger effect = lower value 0.977 | S. cerevisiae deletion strains, locus YNL067W, strain RPL9B, stronger effect = lower value 1.01 | S. cerevisiae deletion strains, locus YNL128W, strain TEP1, stronger effect = lower value 1.02 | S. cerevisiae deletion strains, locus YNL153C, strain GIM3, stronger effect = lower value 1.02 | S. cerevisiae deletion strains, locus YNL233W, strain BNI4, stronger effect = lower value 1.01 | S. cerevisiae deletion strains, locus YNL250W, strain rad50, stronger effect = lower value 0.989 | S. cerevisiae deletion strains, locus YNL271C, strain bni1, stronger effect = lower value 0.994 | S. cerevisiae deletion strains, locus YNL298W, strain CLA4, stronger effect = lower value 0.99 | S. cerevisiae deletion strains, locus YNL307C, strain MCK1, stronger effect = lower value 0.95 | S. cerevisiae deletion strains, locus YNL322C, strain KRE1, stronger effect = lower value 1.01 | S. cerevisiae deletion strains, locus YNR052C, strain pop2, stronger effect = lower value 0.985 | S. cerevisiae deletion strains, locus YOL006C, strain TOP1, stronger effect = lower value 0.991 | S. cerevisiae deletion strains, locus YOL012C, strain htz1 1.08 | S. cerevisiae deletion strains, locus YOL147C, strain pex11, stronger effect = lower value 0.994 | S. cerevisiae deletion strains, locus YOR061W, strain CKA2, stronger effect = lower value 1 | S. cerevisiae deletion strains, locus YOR069W, strain VPS5, stronger effect = lower value 1 | S. cerevisiae deletion strains, locus YOR136W, strain idh2, stronger effect = lower value 0.987 | S. cerevisiae deletion strains, locus YOR144C, strain elg1, stronger effect = lower value 0.991 | S. cerevisiae deletion strains, locus YOR184W, strain ser1, stronger effect = lower value 0.952 | S. cerevisiae deletion strains, locus YOR316C, strain cot1, stronger effect = lower value 0.981 | S. cerevisiae deletion strains, locus YPL055C, strain LGE1, stronger effect = lower value 1.01 | S. cerevisiae deletion strains, locus YPL241C, strain CIN2, stronger effect = lower value 1.01 | S. cerevisiae deletion strains, locus YPR119W, strain clb2, stronger effect = lower value 0.988 | S. cerevisiae deletion strains, locus YPR141C, strain kar3, stronger effect = lower value 0.986 | S. cerevisiae deletion strains, locus YPR163C, strain tif3, stronger effect = lower value 0.989 | S. cerevisiae deletion strains, locus YPR167C, strain met16, stronger effect = lower value 0.981 | S. cerevisiae deletion strains, strain wtn01, stronger effect = lower value 0.95 | S. cerevisiae strains, strain wild type, stronger effect = lower value 1
